{
  "source": "PubChem BioAssay AID624305",
  "about": "(National Center for Advancing Translational Sciences (NCATS), 2012)",
  "note": "Results filed as inconclusive are left out. Where a call stands in place of a potency, no number is given. Calls of active or inactive are those of the source. The call rests on the fitted dose curve; in most records, active means well fitted activation curve with a large enough effect; inconclusive means small, poorly fitted or top-dose-only effect; inactive means no such curve, though single readings can be large or run the other way. Potency means the concentration at half of the fitted maximal effect.",
  "data": [
    {"experiment": "qHTS assay for re-activators of p53 using a Luc reporter: Hit Validation; further: nearly all actives have a fitted effect of over 75% in size", "conditions": "p53-responsive luciferase reporter cells, luminescence, H1299 line expressing heat-sensitive Ala138Val p53; series mostly up to 46.1 µM", "outline": "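Hit confirmation with a 1:5 dilution series, at 37 deg C for 24 hrs, in H1299 cells co-expressing temperature-sensitive p53-A138V and p53-responsive luciferase. Nocodazole served as control; luminescence read after 10 min with detection reagent.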", "values": [
      {"smiles": "CCc1ccc2[nH]c(=O)c(CN(CCN(CC)CC)C(=O)NC3CCCCC3)cc2c1", "Potency": "inactive"},
      {"smiles": "COc1cccc(/C=N/Nc2ccc([N+](=O)[O-])cn2)c1O", "Potency": "9.2 µM (active)"},
      {"smiles": "C=CCn1c(C)cc(C(=O)COC(=O)c2ccc(N)c([N+](=O)[O-])c2)c1C", "Potency": "0.411 µM (active)"},
      {"smiles": "COc1ccccc1-c1cc(C(=O)Nc2cc(C)on2)no1", "Potency": "16.4 µM (active)"},
      {"smiles": "CC(/C=C/c1ccccc1)=N/O", "Potency": "inactive"},
      {"smiles": "CN1CC(C(=O)Nc2ccc(F)c(Cl)c2)CC1=O", "note": "(stereo not drawn)", "Potency": "inactive"},
      {"smiles": "C=CCOc1c(OC)cc(/C=N/Nc2cccc(C(=O)O)c2)c(Br)c1Br", "Potency": "13 µM (active)"},
      {"smiles": "Cc1ccnc(NC(=S)NC(=O)c2cccs2)c1", "Potency": "0.082 µM (active)"},
      {"smiles": "CCCCc1ccc(NC(=S)Nc2ccc(Nc3ccc(OC)cc3)cc2)cc1", "Potency": "inactive"},
      {"smiles": "CCc1nnc(NC(=O)CCC(=O)Nc2ccccc2)s1", "Potency": "inactive"},
      {"smiles": "COc1ccc(-c2cc3ccc(F)cc3cn2)cc1", "Potency": "0.92 µM (active)"},
      {"smiles": "O=C(COC(=O)c1ccc(-c2nnc(-c3ccccc3)o2)cc1)c1ccccc1", "Potency": "2.91 µM (active)"},
      {"smiles": "ON=C1c2cc(OCCN3CCCCC3)ccc2-c2ccc(OCCN3CCCCC3)cc21", "Potency": "inactive"},
      {"smiles": "COc1ccc(C(=O)NC2CCc3ccccc32)cc1OC1CCN(C(C)C)CC1", "note": "(stereo not drawn)", "Potency": "inactive"},
      {"smiles": "CC(C)OC(=O)CCCCCN1C(=O)CSC1=S", "Potency": "inactive"},
      {"smiles": "Cc1cc(NC(=O)c2ccco2)sc1C", "Potency": "18.4 µM (active)"},
      {"smiles": "C/C(=N\\N=c1/scc(C)n1Cc1ccco1)c1cccc([N+](=O)[O-])c1", "Potency": "inactive"},
      {"smiles": "O=C(Nc1nc(-c2cccs2)cs1)c1ccc([N+](=O)[O-])o1", "Potency": "20.6 µM (active)"}
    ]}
  ]
}
